PubChem BioAssay (Tox21)
Results filed as inconclusive are left out. Calls of active or inactive are those of the source. Unless noted, calls come from the whole dose curve; as a rule, active = well fitted curve in the direction sought with a large enough effect in the repeat runs; inconclusive = weak or mixed curves; inactive = no such curve, though single readings can be large; an effect the other way counts as inactive or inconclusive.

Tests used:
[1] = qHTS assay for small molecule agonists of the p53 signaling pathway (AID 651631; calls by dose curve; note: nearly all actives have a fitted effect of over 15% in size)
How it was run: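 Testing took place in human colorectal HCT-116 cells with stable p53RE-driven beta-lactamase. After 16 h of compound exposure at 37 °C, a FRET substrate was added and fluorescence recorded 2 h later.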

[2] = qHTS assay for small molecules that induce genotoxicity in human embryonic kidney cells expressing luciferase-tagged ATAD5 (AID 651632); note: nearly all actives have a fitted effect of over 15% in size
How it was run: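 A rise in luciferase signal from ATAD5-tagged HEK293T cells marks genetic stress. Cells were exposed to compounds for 16 hr at 37C, 5% CO2, then luciferase was quantified after a 30 min room-temperature incubation with Amplite.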

[3] = qHTS assay for small molecules that induce genotoxicity in human embryonic kidney cells expressing luciferase-tagged ATAD5 - cell viability (AID 651634; calls by dose curve; note: nearly all actives have a fitted effect of over 25% in size)
How it was run: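 Cytotoxicity counter-readout: after 15.5 hr compound treatment at 37C, live-cell protease activity in ATAD5-luciferase HEK293T cells measured by CellTiter-Fluor fluorescence, 30 min development at 37C.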

[4] = qHTS assay for small molecule disruptors of the mitochondrial membrane potential - cell viability (AID 720634; calls by dose curve;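 note: human HepG2 liver cancer cells; series mostly up to about 83 µM; nearly all actives have a fitted effect of over 20% in size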)
How it was run: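 Cytotoxicity was quantified from ATP content by CellTiter-Glo luminescence in the same wells as the MMP dye read-out. HepG2 (2,000 cells/well) were plated overnight and exposed to compounds for 1 hr at 37 C.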

[5] = qHTS assay to test for compound auto fluorescence at 590 nm (red) in HepG2 cells (AID 720674)
How it was run: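 Seeding: 2,000 HepG2 cells/well, MEM/10% FBS, overnight 37 C. Dosing: compound vs DMSO. Incubation: 1 hr, 37 C, 5% CO2. Read: fluorescence 540 ex/590 em, Rose Bengal sodium as red reference.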

[6] = qHTS assay to test for compound auto fluorescence at 535 nm (green) in HepG2 cells (AID 720675)
[7] = qHTS assay to test for compound auto fluorescence at 590 nm (red) in HEK293 cells (AID 720679)
How it was run: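 HEK293 cells (2,000/well, 10% dialyzed FBS) attached 4-5 hr, then dosed with compound or DMSO and incubated overnight at 37C, 5% CO2. Red fluorescence read at 540/590 nm, Rose Bengal sodium as reference fluorophore.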

[8] = qHTS assay for small molecule agonists of the p53 signaling pathway - cell viability (AID 651633; calls by dose curve; note: series mostly up to about 83 µM; nearly all actives have a fitted effect of over 30% in size)
How it was run: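 p53RE-bla cells were treated with compound for 16 hours at 37 C. Cytotoxicity was then measured as CellTiter-Glo luminescence after 30 min at room temperature.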

[9] = qHTS assay for small molecule disruptors of the mitochondrial membrane potential (AID 720635); note: potency is the fitted concentration of half-maximal effect
How it was run: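 HepG2 cells exposed to compound 1 hr at 37C, then Mito-MPS dye 30 min. Ratio read of aggregate (540/590 nm) versus monomer (490/535 nm) fluorescence.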

[10] = qHTS assay to test for compound auto fluorescence at 460 nm (blue) in HEK293 cells (AID 720678)
How it was run: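 HEK293 cells (2,000/well, medium with 10% dialyzed FBS) attached 4-5 hr, then exposed to compound overnight at 37C, 5% CO2. Blue fluorescence read at 405/460 nm, with triamterene as reference fluorophore.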
% is set by controls: 0 for no effect and ±100 for the full control effect.

Oc1ccc(O)c2c(O)cccc12
inactive: Potency [1] | Potency [2] | Potency [3] | Potency [4] | outcome [5] | outcome [6] | outcome [7]

CC(C)c1ccc2c(C(C)C)cc(C(C)C)c(S(=O)(=O)O)c2c1
inactive: Potency [2] | Potency [8] | Potency [3] | Potency [4] | Potency [9] | outcome [5] | Potency [10] | outcome [7]

CCCCCCCCCCCCC(=O)O
inactive: Potency [1] | Potency [8] | Potency [3] | Potency [4] | Potency [9] | outcome [5] | outcome [6] | Potency [10]

CCCCCCCC/C=C\CCCCCCCC(N)=O
active: Potency [9] 48.5 µM
inactive: Potency [2] | Potency [8] | Potency [3] | Potency [4] | outcome [5] | outcome [6] | Potency [10] | outcome [7]

O=C(O)[C@@H]1[C@H]2C[C@H]3c4[nH]c5ccccc5c4CCN3C[C@@H]2CC[C@@H]1O
inactive: Potency [2] | Potency [8] | Potency [3] | Potency [4] | fluorescence, relative to Rose Bengal [5] 0.127% [at 18.6 µM] | fluorescence, % of fluorescein control [6] 0.513% [at 18.6 µM] | fluorescence, % of triamterene [10] 4.22% [at 18.6 µM]
active: Potency [9] 11.4 µM

Cc1ccc(C(N)=O)cc1N
inactive: Potency [2] | Potency [8] | Potency [3] | Potency [4] | Potency [9] | outcome [5] | outcome [6] | Potency [10] | outcome [7]

Cc1ccccc1N=Nc1ccc(N=Nc2c(O)ccc3ccccc23)c(C)c1
inactive: Potency [2] | Potency [8] | Potency [3] | Potency [4] | Potency [9] | outcome [5] | outcome [6] | Potency [10]

CC(=O)SCc1ccco1
inactive: Potency [2] | Potency [8] | Potency [3] | Potency [4] | Potency [9] | outcome [5] | outcome [6] | Potency [10] | outcome [7]

CCOc1ccc2[nH]cc(C(=O)NCc3ccccc3)c(=O)c2n1
inactive: Potency [2] | Potency [8] | Potency [3] | Potency [4] | outcome [5] | outcome [6] | Potency [10] | outcome [7]
active: Potency [9] 8.63 µM

CCCCOc1cc(C(=O)OCCN(CC)CC)ccc1N
inactive: Potency [1] | Potency [2] | Potency [3] | fluorescence, % of fluorescein control [6] -0.0083% [at 18.6 µM] | fluorescence, % of triamterene [10] 0.0068% [at 18.6 µM] | fluorescence, % of fluorescent control [7] 0.112% [at 18.6 µM]

CN(C)CCCOc1nn(Cc2ccccc2)c2ccccc12
inactive: Potency [1] | Potency [2] | Potency [3] | fluorescence, relative to Rose Bengal [5] -0.438% [at 18.6 µM] | fluorescence, % of fluorescein control [6] -0.0147% [at 18.6 µM] | fluorescence, % of triamterene [10] -0.0099% [at 18.6 µM] | fluorescence, % of fluorescent control [7] 0.312% [at 18.6 µM]

Cc1ccccn1
inactive: Potency [1] | Potency [3] | Potency [4] | Potency [9] | outcome [6] | Potency [10] | outcome [7]
